About 79,000 compounds went through this panel and 15% of them were active in at least one assay; those are over-represented in the sample as a whole. Calls of active or inactive are those of the source. Rule as the data show it: active = growth inhibition above about 70%; inactive = the rest.
Columns and labels:
[1] = NCI Yeast Anticancer Drug Screen. Data for the rad52 strain (AID 147);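 also: 0% = growth of vehicle-treated control cultures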; conditions: S. cerevisiae rad52 mutant growth inhibition, active compounds read high
Procedure, shortened: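 Inhibition of yeast growth, referenced to vehicle controls, was the measured output for a strain with defective DNA damage repair.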

[2] = NCI Yeast Anticancer Drug Screen. Data for the wt1 strain (AID 149);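 also: 0% = growth of vehicle-treated wt1 cultures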; conditions: S. cerevisiae wt1 strain (SPY 50644) growth inhibition, active compounds read high
Procedure, shortened: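 Measured: growth of wt1 yeast under compound versus vehicle treatment, reported as inhibition.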

[3] = NCI Yeast Anticancer Drug Screen. Data for the rad50EPP+ strain (AID 151);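 also: 0% = growth of vehicle-treated control cultures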; conditions: S. cerevisiae rad50 mutant strain, active compounds read high
Procedure, shortened: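 Genetically defined yeast (rad50EPP+, DNA damage repair alteration) is grown with compound, and inhibition of growth is expressed relative to vehicle-treated controls.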

[4] = NCI Yeast Anticancer Drug Screen. Data for the mgt1 strain (AID 153); conditions: S. cerevisiae mgt1 mutant growth inhibition, active compounds read high
Procedure, shortened: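 In the mgt1 strain, test compounds were added and growth inhibition was determined relative to vehicle-treated controls.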

[5] = NCI Yeast Anticancer Drug Screen. Data for the rad50 strain (AID 155);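 also: 0% = growth of vehicle-only cultures of the same strain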; conditions: S. cerevisiae rad50 strain growth inhibition, active compounds read high
Procedure, shortened: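 Growth of the mutant yeast was measured after compound exposure and referenced to vehicle-treated cultures.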

[6] = NCI Yeast Anticancer Drug Screen. Data for the mec2-1 strain (AID 157); conditions: S. cerevisiae mec2-1 strain, active compounds read high
Procedure, shortened: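 Each compound was tested on mec2-1 yeast, a strain altered in DNA damage repair or cell cycle control. Growth inhibition is reported relative to vehicle.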

[7] = NCI Yeast Anticancer Drug Screen. Data for the rad14 strain (AID 159);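 also: 0% = growth of vehicle-treated control cultures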; conditions: S. cerevisiae rad14 strain growth inhibition, active compounds read high
Procedure, shortened: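 Here, inhibition of yeast growth was measured after compound exposure, using a strain with a genetic defect in DNA damage repair and vehicle-treated cultures as the reference.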

[8] = NCI Yeast Anticancer Drug Screen. Data for the sgs1 mgt1 strain (AID 161);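 also: 0% = growth of cultures given vehicle only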; conditions: S. cerevisiae sgs1 mgt1 strain, active compounds read high
Procedure, shortened: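 Mutant yeast exposed to compound; growth scored against vehicle-only wells.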

[9] = NCI Yeast Anticancer Drug Screen. Data for the CLN2oe strain (AID 163);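 also: 0% = growth of vehicle-only control cultures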; conditions: S. cerevisiae CLN2oe strain, active compounds read high
Procedure, shortened: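 First, the altered yeast strain was treated with each compound; second, its growth was measured; finally, inhibition was derived by comparison with vehicle controls.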

[10] = NCI Yeast Anticancer Drug Screen. Data for the cln2 rad14 strain (AID 165);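 also: 0% = growth equal to vehicle treated cultures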; conditions: S. cerevisiae cln2 rad14 strain, active compounds read high
Procedure, shortened: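 Test compounds were added to cln2 rad14 yeast cultures; inhibition of growth was then determined by comparison with vehicle treatment.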

[11] = NCI Yeast Anticancer Drug Screen. Data for the bub3 strain (AID 167); conditions: S. cerevisiae bub3 mutant strain, active compounds read high
Procedure, shortened: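 Whole-cell yeast assay. The mutant strain was incubated with compounds, and growth inhibition was determined by comparison with vehicle-treated cells.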

[12] = NCI Yeast Anticancer Drug Screen. Data for the wt2 strain (AID 169);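 also: 0% = growth of vehicle-treated yeast cultures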; conditions: S. cerevisiae wt2 strain growth inhibition, active compounds read high
Procedure, shortened: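 The panel's yeast strains carry defined changes in DNA repair or cell cycle genes. Each strain is grown with compound, and growth loss is scored relative to vehicle.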

[13] = NCI Yeast Anticancer Drug Screen. Data for the mlh1 strain (AID 171);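 also: 0% = growth of vehicle-treated control cultures of the same strain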; conditions: S. cerevisiae mlh1 strain growth inhibition, active compounds read high
Procedure, shortened: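 Inhibition values reflect reduced yeast growth in the presence of compound, referenced to vehicle controls, using a strain chosen for its alteration in DNA repair or cell cycle control.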

[14] = NCI Yeast Anticancer Drug Screen. Data for the sgs1 strain (AID 173);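 also: 0% = growth of vehicle-only control cultures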; conditions: S. cerevisiae sgs1 mutant, active compounds read high
Procedure, shortened: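 Vehicle-treated cultures served as reference for growth inhibition of a yeast strain altered in DNA damage repair or cell cycle control after compound exposure.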

[15] = NCI Yeast Anticancer Drug Screen. Data for the mlh1 rad18 strain (AID 175); conditions: S. cerevisiae mlh1 rad18 strain growth inhibition, active compounds read high
Procedure, shortened: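 Inhibition values reflect reduced growth of mutant yeast versus vehicle-treated controls following compound exposure; the mutations affect DNA damage repair.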

[16] = NCI Yeast Anticancer Drug Screen. Data for the rad18 strain (AID 177); conditions: S. cerevisiae rad18 mutant growth inhibition, active compounds read high
Procedure, shortened: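 Steps: expose repair-mutant yeast to compound; measure growth; express as inhibition relative to vehicle control.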

[17] = at 5.0 µM (retest, dose inferred, filed as 0.5)
[18] = at 50.0 µM (retest, dose inferred, filed as 5.0)

Measured: growth inhibition

CC(C)S(=O)(=O)/C=C\S(=O)(=O)C(C)C
inactive: [1]; at 1.2 µM -5% | [1]; at 3.7 µM -7% | [1]; at 11.0 µM 23% | [2]; at 1.2 µM 1% | [2]; at 3.7 µM 19% | [2]; at 11.0 µM 44% | [3]; at 1.2 µM -1% | [3]; at 3.7 µM -11% | [3]; at 11.0 µM 5% | [3]; at 33.0 µM 26% | [3]; at 100.0 µM 25% | [4]; at 1.2 µM 1% | [4]; at 3.7 µM -5% | [4]; at 11.0 µM 15% | [4]; at 33.0 µM 63% | [5]; at 1.2 µM -5% | [5]; at 3.7 µM -5% | [5]; [17] -138% | [5]; at 11.0 µM 14% | [5]; at 50.0 µM 64.8% | [6]; at 1.2 µM 1% | [6]; at 3.7 µM 2% | [6]; [17] -45% | [6]; at 11.0 µM 7% | [6]; at 33.0 µM 58% | [6]; [18] 69% | [6]; at 50.0 µM 62.8% | [7]; at 1.2 µM -3% | [7]; at 3.7 µM 9% | [7]; at 11.0 µM 36% | [7]; at 33.0 µM 55% | [8]; [17] -56% | [9]; at 1.2 µM -6% | [9]; at 3.7 µM -4% | [9]; at 11.0 µM 4% | [9]; at 33.0 µM 28% | [10]; [17] -50% | [10]; [18] -3% | [10]; at 50.0 µM -17.3% | [11]; at 1.2 µM -4% | [11]; at 3.7 µM 1% | [11]; [17] -71% | [11]; at 11.0 µM 5% | [11]; at 33.0 µM 52% | [11]; at 50.0 µM 50.6% | [12]; at 1.2 µM 5% | [12]; at 3.7 µM 15% | [12]; at 11.0 µM 44% | [13]; at 1.2 µM -8% | [13]; at 3.7 µM -1% | [13]; at 11.0 µM 1% | [13]; at 33.0 µM 64% | [14]; at 1.2 µM -5% | [14]; at 3.7 µM -8% | [14]; at 11.0 µM 30% | [15]; [17] -133% | [16]; at 1.2 µM -2% | [16]; at 3.7 µM 5% | [16]; at 11.0 µM 19%
active: [1]; at 33.0 µM 75% | [1]; at 100.0 µM 97% | [2]; at 33.0 µM 87% | [2]; at 100.0 µM 98% | [4]; at 100.0 µM 96% | [5]; at 33.0 µM 83% | [5]; [18] 74% | [5]; at 100.0 µM 97% | [6]; at 100.0 µM 93% | [7]; at 100.0 µM 99% | [8]; [18] 76% | [8]; at 50.0 µM 72% | [9]; at 100.0 µM 85% | [11]; [18] 81% | [11]; at 100.0 µM 92% | [12]; at 33.0 µM 90% | [12]; at 100.0 µM 99% | [13]; at 100.0 µM 96% | [14]; at 33.0 µM 80% | [14]; at 100.0 µM 98% | [15]; [18] 85% | [15]; at 50.0 µM 82.8% | [16]; at 33.0 µM 78% | [16]; at 100.0 µM 93%

NC(=S)N1N=C2c3ccccc3CC[C@@H]2[C@@H]1c1ccccc1
inactive: [1]; at 1.2 µM -34% | [1]; at 3.7 µM -17% | [1]; at 11.0 µM -8% | [1]; at 33.0 µM 7% | [2]; at 1.2 µM 11% | [2]; at 3.7 µM 2% | [2]; at 11.0 µM 2% | [2]; at 33.0 µM 9% | [2]; at 100.0 µM 67% | [3]; at 1.2 µM -31% | [3]; at 3.7 µM -36% | [3]; at 11.0 µM -49% | [3]; at 33.0 µM -40% | [3]; at 100.0 µM -23% | [4]; at 1.2 µM -17% | [4]; at 3.7 µM -29% | [4]; at 11.0 µM -19% | [4]; at 33.0 µM 15% | [5]; at 1.2 µM -13% | [5]; at 3.7 µM -2% | [5]; [17] 35% | [5]; at 11.0 µM -1% | [5]; at 33.0 µM 15% | [6]; at 1.2 µM -10% | [6]; at 3.7 µM -13% | [6]; [17] -16% | [6]; at 11.0 µM -3% | [6]; at 33.0 µM 13% | [6]; at 50.0 µM 64.4% | [7]; at 1.2 µM -36% | [7]; at 3.7 µM -33% | [7]; at 11.0 µM -25% | [7]; at 33.0 µM 2% | [8]; [17] 8% | [9]; at 1.2 µM -28% | [9]; at 3.7 µM -27% | [9]; at 11.0 µM -25% | [9]; at 33.0 µM -10% | [10]; [17] -4% | [10]; [18] 55% | [10]; at 50.0 µM 67.2% | [11]; at 1.2 µM -4% | [11]; at 3.7 µM 11% | [11]; [17] 27% | [11]; at 11.0 µM -4% | [11]; at 33.0 µM 34% | [12]; at 1.2 µM -17% | [12]; at 3.7 µM -5% | [12]; at 11.0 µM -2% | [12]; at 33.0 µM 25% | [13]; at 1.2 µM -31% | [13]; at 3.7 µM -25% | [13]; at 11.0 µM -8% | [13]; at 33.0 µM 23% | [14]; at 1.2 µM 6% | [14]; at 3.7 µM 13% | [14]; at 11.0 µM 27% | [14]; at 33.0 µM 68% | [15]; [17] -15% | [16]; at 1.2 µM -25% | [16]; at 3.7 µM -21% | [16]; at 11.0 µM -11% | [16]; at 33.0 µM 14% | [16]; at 100.0 µM 66%
active: [1]; at 100.0 µM 77% | [4]; at 100.0 µM 88% | [5]; [18] 79% | [5]; at 50.0 µM 75.6% | [5]; at 100.0 µM 86% | [6]; [18] 77% | [6]; at 100.0 µM 73% | [7]; at 100.0 µM 84% | [8]; [18] 82% | [8]; at 50.0 µM 83% | [9]; at 100.0 µM 73% | [11]; [18] 86% | [11]; at 50.0 µM 77.1% | [11]; at 100.0 µM 90% | [12]; at 100.0 µM 86% | [13]; at 100.0 µM 88% | [14]; at 100.0 µM 89% | [15]; [18] 81% | [15]; at 50.0 µM 74.5%

Reference: PubChem BioAssay (NCI)
